According to article PMC4336329 (PLoS ONE, 2015):
Among all 310,000 compounds or so, about 14,000 (4.5%) showed an effect of 50% or more. The effect is printed as a negative number. The full list was thinned out, with strong results kept by preference.

Target: human ether-à-go-go-related gene (hERG) potassium channel (human, UniProt Q12809)
Experiment: primary screen, population patch clamp on CHO cells stably expressing hERG; higher = less effect of the substance
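Further: peak tail current of the secondary pulse compared with the same well before compound.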

human ether-à-go-go-related gene (hERG) potassium channel, sequence (Q12809 whole entry, looked up): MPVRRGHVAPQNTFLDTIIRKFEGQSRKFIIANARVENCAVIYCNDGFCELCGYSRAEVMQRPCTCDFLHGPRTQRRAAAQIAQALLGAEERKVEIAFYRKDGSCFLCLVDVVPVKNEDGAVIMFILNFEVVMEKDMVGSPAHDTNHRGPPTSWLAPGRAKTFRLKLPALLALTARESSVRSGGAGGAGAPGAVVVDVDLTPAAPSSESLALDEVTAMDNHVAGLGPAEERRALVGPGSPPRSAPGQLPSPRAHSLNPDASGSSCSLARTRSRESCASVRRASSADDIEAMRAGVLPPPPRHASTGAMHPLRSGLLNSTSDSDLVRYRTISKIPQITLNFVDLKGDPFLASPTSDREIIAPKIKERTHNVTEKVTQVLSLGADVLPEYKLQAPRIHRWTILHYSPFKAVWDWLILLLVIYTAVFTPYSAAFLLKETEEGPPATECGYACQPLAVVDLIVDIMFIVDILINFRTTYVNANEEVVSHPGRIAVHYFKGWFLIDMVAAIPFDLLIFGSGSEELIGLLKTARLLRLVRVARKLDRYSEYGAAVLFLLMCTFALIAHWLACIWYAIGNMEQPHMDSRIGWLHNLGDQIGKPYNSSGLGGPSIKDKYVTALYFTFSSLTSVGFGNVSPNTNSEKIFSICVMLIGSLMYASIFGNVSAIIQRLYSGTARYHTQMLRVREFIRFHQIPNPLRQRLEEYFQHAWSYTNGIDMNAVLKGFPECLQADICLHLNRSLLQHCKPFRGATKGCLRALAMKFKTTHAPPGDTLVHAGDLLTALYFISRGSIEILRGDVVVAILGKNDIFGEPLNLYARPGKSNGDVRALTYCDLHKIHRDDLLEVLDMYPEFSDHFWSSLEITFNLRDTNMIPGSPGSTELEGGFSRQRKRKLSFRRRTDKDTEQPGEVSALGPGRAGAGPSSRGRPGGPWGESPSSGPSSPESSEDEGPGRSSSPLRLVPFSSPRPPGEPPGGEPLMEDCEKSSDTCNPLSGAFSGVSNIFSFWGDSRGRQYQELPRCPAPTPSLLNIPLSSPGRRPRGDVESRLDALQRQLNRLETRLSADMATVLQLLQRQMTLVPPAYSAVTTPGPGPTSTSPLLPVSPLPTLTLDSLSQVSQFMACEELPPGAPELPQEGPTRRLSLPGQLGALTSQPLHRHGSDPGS

SMILES	hERG current change (%, negative = inhibition) at 10uM [%]
Cc1ccc(NC(=O)c2cc(S(=O)(=O)N3CCOCC3)cn2C)cc1Cl	11.2
CCOc1cc(CNc2ccc(N(C)C)cc2)cc(Br)c1OCC(=O)NC(C)(C)C	-17
CN(Cc1ccccc1)S(=O)(=O)c1ccc(OCC(=O)NCc2cccnc2)cc1	0.509
Cc1ccc(CCNC(=O)C2CCN(c3nn4c(=O)cc(C)nc4s3)CC2)cc1	-33.4
CCCCCC1CC(CC(=O)Nc2ccc([N+](=O)[O-])cc2)OC1=O (stereo not shown)	-53.1
CC(=O)Nc1ccc(Nc2nc(C)nc3c2oc2ccccc23)cc1	13.4
COc1cc2[nH]c(=O)n(Cc3ccc(C(=O)NC4CCN(Cc5ccccc5)CC4)cc3)c(=O)c2cc1OC	17.6
O=C(CN1CCCCC1)Nc1c2c(nc3ccccc13)N(c1ccccc1)CC2.O=C(O)C(=O)O	3.12
CN(/N=C/c1c[nH]c2ccccc12)c1cnn(-c2ccc(F)c(Cl)c2)c(=O)c1Cl	-5.66
CN(C)S(=O)(=O)c1ccc(C(=O)N2CCN=C2SCc2ccccc2)cc1	20.9
O=C1CCN(CCCc2ccccc2)CCN1CCO	2.01
CCCN(CCC)CC(O)COc1ccc2c(c1)OCO2.Cl (stereo not shown)	-28.8
O=C(NCCc1ccncc1)Nc1cccc(Cl)c1	-3.75
CC(OC(=O)c1ccncc1)C(=O)Nc1cccc(Cl)c1 (stereo not shown)	-23.2
Cc1cccc(Nc2nc3c(S(=O)(=O)c4ccccc4)nnn3c3ccccc23)c1C	12.6
CN(/N=C/c1ccncc1)c1cnc2ccccc2n1	19.3
CN1C2CCC1CC(N(CCc1ccccc1)C(=O)c1ccc(Cl)cc1)C2.Cl (stereo not shown)	-83.2
CCc1ccc2c(CN(C)Cc3ccccc3OC)cc(=O)oc2c1.O=C(O)C(=O)O	-21.3
CC1CN(C(C)C)C(C)CC1OC(=O)c1ccccc1 (stereo not shown)	15.7
CCN(CC)c1ccc(NC(=O)c2ccc(Br)o2)cc1	-24.3
Cn1nnnc1SCC(=O)N1c2ccccc2Sc2ccc(Cl)cc21	-16.4
Cc1ccc(-c2nnc(NC3CCCCC3)c3ccccc23)cc1S(=O)(=O)N1CCN(C)CC1	-54.6

SMILES	hERG current change (%, negative = inhibition) at 10uM [%]
CCCCCn1c(CN2CCN(C(=O)c3ccco3)CC2)nc2c1c(=O)n(C)c(=O)n2C	-60.5
O=S(=O)(c1ccccc1)N(CC(O)CN1CCOCC1)c1ccccc1 (stereo not shown)	18.6
COc1ccccc1CNC(=O)C1CC2Cn3c(nc4cc(Cl)c(Cl)cc43)C2N1C (stereo not shown)	-65.4
CCCCN(CC)CCCNC(=O)c1cn(CC)c2ccc(S(=O)(=O)N3CCc4ccccc4C3)cc2c1=O	-74.9
CCc1nc(N2CCC(C)CC2)c2oc3ccccc3c2n1.Cl	5.55
CC(C)NC(=O)C1CCCN(c2nnc(-n3cccc3)s2)C1 (stereo not shown)	-16.4
CCCCCn1c(SC(C)C(C)=O)nc2c1c(=O)[nH]c(=O)n2C (stereo not shown)	-92.5
O=C(/C=C/c1ccc(NC(=O)c2ccccc2-c2ccccc2C(=O)O)cc1)c1ccccc1	25.7
CCOC(=O)c1cnn(Cc2ccccc2Cl)c1N	-11
O=C(C1=C[C@@H](c2ccc(C(F)(F)F)cc2)C[C@@H](OCCCCO)O1)N1CCN(Cc2ccc3c(c2)OCO3)CC1	-68.8
Cc1nnc(NC(=O)CSc2nnc(-c3ccc(S(=O)(=O)N4CCCC4)cc3)n2C)s1	-3.39
CC(C)C[C@@H](COc1ccccc1)N1CCN(CC(C)C)CCC1=O	-48.5
CC(Sc1ccccc1)C(=O)N1CCN(S(=O)(=O)c2ccccc2)CC1 (stereo not shown)	-8.83
CCCN(CCC)CCCNc1ccc(C(=O)Nc2cccc(OC)c2)cc1[N+](=O)[O-].Cl	-76.3
CCOc1cc(/C=C2\SC(=S)N(NS(=O)(=O)c3ccccc3)C2=O)ccc1O	8.33
COc1ccc(/C=N/n2c(=O)[nH]c3c([nH]c4ccc(Br)cc43)c2=O)cc1CN1CCOCC1	5.45
COc1cc(CNCCSc2nnnn2C)cc(Br)c1OCc1ccccc1.Cl	-56.3
Cc1ccc(S(=O)(=O)/C(C#N)=C/c2c(N3CCC(C(N)=O)CC3)nc3c(C)cccn3c2=O)cc1	-71.4
O=C(CN1CCN(S(=O)(=O)c2ccc(F)cc2)CC1)NCC1(N2CCOCC2)CCCCC1	-18.6
COc1ccc2nc(SCCN(C)C)[nH]c2c1.Cl	12.3
Cc1nc(SCC(=O)N2CCCCC2)c2c(C)c(C)sc2n1	-11.7
CN1CCN(C2=Cc3ccccc3Sc3cc(F)ccc32)CC1.O=C(O)/C=C\C(=O)O	-62.8

SMILES	hERG current change (%, negative = inhibition) at 10uM [%]
Cc1cc(S(=O)(=O)NCC(C)C)ccc1OCC(=O)NCC1CCCO1 (stereo not shown)	8.03
Cc1sc2nc(-c3cccnc3)[nH]c(=O)c2c1-c1ccccc1	-4.06
Br.COC(=O)c1ccc(OCCN2C3=NCCN3c3ccccc32)cc1	-68.7
CC(=O)Nc1ccc(-c2cc(C(=O)O)c3ccccc3n2)cc1	17.2
CCOc1ccc(-n2c(SCC(=O)Nc3cc(C(=O)O)ccc3Cl)nc3ccccc3c2=O)cc1	28.8
CCc1ccc(NC(=O)C2CCN(c3ncnc4c3nc3n4CCCCC3)CC2)cc1	-6.35
CC(C)(C)C(=O)NC(=S)NNC(=O)c1sc2ccccc2c1Cl	5.79
Cc1cccc(C)c1-n1nnnc1C(C)(C)N1CCN(N=O)CC1	14.7
Cc1cc[n+](CC(=O)c2cccc([N+](=O)[O-])c2)c2ccccc12.[Br-]	-58.8
CCOc1ccc(C2Oc3nc(SC)nnc3-c3ccccc3N2C(C)=O)cc1OC (stereo not shown)	9.64
O=C(CN1C(=O)CSc2ccc(S(=O)(=O)N3CCOCC3)cc21)NCc1cccnc1	6.4
COc1cc(CN2CCN(S(=O)(=O)c3ccccc3)CC2)cc(OC)c1OC.O=C(O)C(=O)O	-5.31
CCN(CC)CCn1c(=S)[nH]c2cc(Cl)ccc2c1=O	-63.2
CN(CC(=O)Nc1ccc(Cl)cc1)S(=O)(=O)c1ccc2c(c1)n(C)c(=O)c(=O)n2C	16.3
CNC(=S)Nc1cc(OC)c(NC(=O)c2ccco2)cc1OC	14.9
N#CC1=C2SCN(Cc3ccccc3)CN2C(=O)CC1c1cccs1 (stereo not shown)	6.44
CCn1cc(CN2CCC(n3nccc3NC(=O)C3CCCC3)CC2)c(C)n1	-12.4
Cc1ccc(C)c2c(SC(C)C(=O)NCc3ccco3)nc(-c3ccccc3)nc12 (stereo not shown)	-64.7
COc1ccc(OC)c(C2=CC(=O)C[C@H](c3ccc4c(c3)OCO4)C2)c1	-10.6
Cc1c(Cl)cccc1NC(=O)CSc1nc2ncc(Cl)cc2[nH]1	17.7
C=CCn1c(SCc2ccc(C#N)cc2)nnc1-c1ccccc1	-57.8
O=C(OCC(=O)N1CCCC1=O)c1nc(Cl)ccc1Cl	5.78

SMILES	hERG current change (%, negative = inhibition) at 10uM [%]
COc1ccc(CNc2ncnc3ccccc23)cc1	21.7
COc1ccc(COCC(O)CN2CCOCC2)cc1OC.Cl (stereo not shown)	20.8
O=C(NCC1CCN(Cc2ccccc2F)CC1)C1CCCN(c2ncnc3c2nc2n3CCCCC2)C1 (stereo not shown)	-8.94
COc1cccc(N2C(=O)CC(N3CCN(C(=O)c4ccco4)CC3)C2=O)c1 (stereo not shown)	9.29
N#CCCSCc1ccc(OCC(=O)O)cc1	-1.48
COc1ccc(C2CC(c3ccc(F)cc3)n3nc(NS(C)(=O)=O)nc3N2)cc1 (stereo not shown)	8.06
Cc1cnccc1CN(C)Cc1cn(C)nc1-c1ccc(Oc2ccccc2)cc1	-27.4
O=C(c1ccccn1)N1CCCC(N2CCN(c3cccc(C(F)(F)F)c3)CC2)C1 (stereo not shown)	-28.8
CCOC(=O)n1c(=O)[nH]c2ccc(Br)cc21	2.18
O=C(O)COCC(=O)N1CCCN(c2ccc(C(F)(F)F)cn2)CC1	14.3
Cl.O=C(CCN1CCCC1)Nc1ccc(Br)cc1	-15.7
COCCOC(=O)C1=C(C)OC(N)=C(C#N)C1c1ccc2c(c1)OCO2 (stereo not shown)	-0.292
O=C(CCN1C(=O)C2C3C=CC(C3)C2C1=O)N1CCN(c2ccccc2F)CC1 (stereo not shown)	-4.87
c1cn(-c2ccc(-c3ccnc4ncnn34)cc2)cn1	-27.2
CCN1CCN(CCCNC(=O)CCC(=O)N2CCOc3ccccc32)CC1	-13
Cc1ccc2occ(CN3CCN(Cc4ccccc4)CC3)c(=O)c2c1	-45.9
Cc1ccc2c(c1)c1ncnc(N3CCc4ccccc4C3)c1n2C	0.68
COc1ccc(C)cc1Nc1n[n+](-c2ccccc2)c(-c2cccc(Cl)c2Cl)s1.[Cl-]	10
O=C(NCc1ccccc1)C1CCN(S(=O)(=O)N2CCCCCC2)CC1	-11
COc1ccc(-c2noc(CCC(=O)NCCc3cccc(C)c3)n2)cc1	-0.562
CCn1cc(CN2CCCC(C(=O)c3ccc(-c4ccccc4)c(F)c3)C2)cn1 (stereo not shown)	-57.6
CCC(=O)N1CCN(c2ccc(NC(=S)NC(=O)COc3ccccc3)cc2)CC1	-21.6
